SMILES strings stand for the structures. The panel holds about 83,000 compounds, 20% with a hit somewhere; the sample as a whole holds those more often.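 Percent growth is the endpoint: 0 to 100 indicates growth inhibition (40 means 60% inhibition), 0 means no net growth, and negative values indicate cell death.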 Values without a mark were called inactive. Calls of active or inactive are those of the source. The calls were made as follows: active = growth percent below 10; inactive = the rest.

Common to all, as to assay: NCI-60 one-dose screen, 48 h (100 = growth as untreated, 0 = no growth, -100 = all killed)
What all share (conditions): 10 µM unless noted

In test [1] the test system is NCI-H23 lung.
Test [2] deals with NCI-H226 lung.
The subject of test [3] is NCI-H322M lung.
Test [4] relates to HOP-62 NSCLC.
In test [5] the test system is NCI-H460 lung.
The test system of test [6] is HOP-92 NSCLC.
Test [7] concerns NCI-H522 lung.
The subject of test [8] is A549/ATCC NSCLC.
Test [9] concerns 786-0 renal.
Test [10] relates to COLO 205 colon.
The subject of test [11] is DU-145 prostate.
Test [12] has as its system K-562 leukemia.
Test [13] concerns MALME-3M melanoma.
Test [14] has as its system MDA-MB-231 breast.
In test [15] the test system is RXF 393 renal.
Test [16] has as its system SF-268 CNS.
Test [17] concerns SF-295 CNS.
Test [18] relates to SF-539 CNS.
Test [19] concerns UACC-257 melanoma.
For test [20], the system named is M14 melanoma.

For the compound `Cc1ccc(-c2cnc3sc(C(=O)NCCc4ccccc4)c(C)n23)cc1`, the growth in test [1] was 95.4%; in test [2] it was 78.6%; in test [3], 91.6%; in test [4], 89.1%; in test [5] it was 102%; in test [6] it was 91.1%. Further, the growth in test [7] is 91.7%; in test [8], 109%; in [9] it was 97.7%; in test [10] it was 116%; in [11] it was 99.1%; in test [12], 93.9%. Besides, the growth in test [13] is 95.5%; in test [14], 79.1%; in [15], 99.1%; in test [16], 86.7%; in test [17], 104%; in [18], 96.6%. The growth was 120% in test [19] and 91.9% in test [20].
As to `COc1ccc(C(=O)COC(=O)[C@H](C[Se][Se]C[C@H](NC(=O)c2ccc(Br)cc2F)C(=O)OCC(=O)c2ccc(OC)cc2)NC(=O)c2ccc(Br)cc2F)cc1`, the growth in test [1] was -50.3% (active); in [2] it was -69.5% (active); in [3], 0.597% (active); in [4], -72.4% (active); in test [5] it was -36.6% (active); in test [6], -27.9% (active). Besides, the growth is -69.5% (active) in test [7]; -3.84% (active) in test [8]; -95.8% (active) in test [9]; -45.6% (active) in [10]; -70.6% (active) in test [11]; 9.64% (active) in [12]. The growth is -45.9% (active) in test [13]; -57.5% (active) in test [14]; -90.5% (active) in test [15]; -54.3% (active) in [16]; -31.7% (active) in test [17]; -93.9% (active) in test [18]. The growth in test [19] is -43.8% (active); in [20], -73.9% (active).
As to `COc1ccc(C(=O)C(C)C)c2ccccc12`, the growth in test [1] was 101%; in test [2] it was 105%; in [3], 117%; in test [4] it was 99.8%; in test [5] it was 101%; in test [6] it was 83.6%. Besides, the growth in [7] was 102%; in [8], 129%; in test [9], 100%; in test [10] it was 113%; in [11], 104%; in test [12], 92.7%. The growth in test [13] was 115%; in [14], 104%; in test [15] it was 109%; in [16] it was 102%; in test [17], 103%; in test [18], 103%. The growth was 128% in test [19] and 104% in test [20].
For `NC(=O)Nc1ccc2ncnc(Nc3ccc(Cl)cc3)c2c1`, the growth was 100% in test [1]; 99.8% in [2]; 18% in test [3]; 86.2% in test [4]; 87.9% in test [5]; 74.2% in test [6]. The growth was 66.2% in test [7]; 72.5% in test [8]; 85.9% in test [9]; 101% in test [10]; 52% in test [11]; 71.4% in [12]. Further, the growth in [13] is 117%; in test [14], 89.3%; in [15], 93.7%; in test [16], 79.7%; in test [17], 90.7%; in test [18] it was 95.7%. The growth in test [19] is 100%; in test [20], 107%.
`Cc1ccc(-c2nc(N3CCN(CC(=O)Nc4ccc(Cl)cc4)CC3)c3ccccc3n2)cc1`: the growth is 94% in test [1]; 92.9% in test [2]; 91.1% in [3]; 103% in [4]; 98.4% in test [5]; 114% in test [6]. For the same compound, the growth was 83.6% in test [7]; 77.4% in [8]; 92.1% in test [9]; 102% in test [10]; 88.7% in test [11]; 72.9% in test [12]. For the same compound, the growth in [13] is 101%; in test [14], 80.1%; in test [15], 74.9%; in test [16], 83.9%; in [17] it was 95.6%; in [18], 99.6%. Moreover, the growth in test [19] is 104%; in test [20] it was 99.1%.
`Cc1ccc(NC2=C(Cl)C(=O)c3nc(C)ccc3C2=O)cc1`: the growth in test [1] is -30.5% (active); in test [2], 38.1%; in test [3], 55.7%; in test [4], 75.2%; in test [5], 9.01% (active); in [6] it was -71% (active). Further, the growth in test [7] is -25.7% (active); in test [8] it was 54.6%; in test [9], 21.6%; in test [10], 106%; in test [11] it was -62.2% (active); in test [12], 6.64% (active). For the same compound, the growth in test [13] was -37.4% (active); in test [14] it was -80.3% (active); in [15], -57.2% (active); in test [16], 66.8%; in test [17], 62.1%; in test [18], -85.6% (active). Moreover, the figures for the growth in [19] and in test [20] were -73.8% (active) and 29.1%, respectively.
On to `CC(C)c1cc(C(C)C)c(S(=O)(=O)Oc2ccc(NC(=O)c3ccc(Cl)cc3)cc2)c(C(C)C)c1`, for which the growth was 15.2% in [1]; 51.6% in test [2]; 60.4% in test [3]; 57.9% in test [4]; 13.4% in [5]; 19.1% in [6]. The growth was 7.91% (active) in test [7]; 27.5% in test [8]; 33.8% in test [9]; 32.7% in test [10]; 43.7% in test [11]; 16.4% in test [12]. Also, the growth in test [13] was 53.8%; in test [14], 52.1%; in test [15], 51.4%; in [16] it was 50.6%; in test [17], 11.4%; in test [18] it was 73.6%. The growth in [19] was 24.7%; in [20] it was 36.2%.
As to `COc1ccc(/C=N/Nc2cc(=O)[nH]c3ccc(C)cc23)cc1`, the growth in test [1] was 70%; in [2], 81.5%; in test [3], 86.8%; in [4] it was 86.3%; in test [5], 103%; in [6] it was 88%. Besides, the growth is 75.2% in [7]; 91.3% in test [8]; 105% in test [9]; 106% in [10]; 105% in test [11]; 79.5% in [12]. Besides, the growth is 114% in test [13]; 126% in test [14]; 95.4% in test [15]; 115% in test [16]; 96.2% in test [17]; 101% in test [18]. For the same compound, the growth is 105% in test [19] and 86.3% in [20].

The record behind these values is PubChem BioAssay (NCI).
